The record followed here is article PMC8384837, “Expanding the binding specificity for RNA recognition by a PUF domain”.

What all share (test): yeast three-hybrid, YBZ-1, SC-Leu-His + 0.5 mM 3-AT, 4 days
Conditions in all cases: tags: N-Gal4 AD-HA kept; label: inside an RPR1-promoter hybrid RNA with tandem MS2 sites; ssRNA

One assay has as its target PUM1 PUF domain R4-HRG (Homo sapiens, UniProt Q14671 828-1176, N971H;H972R;Q975G). In outline:
(§1)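 Each repeat of the Pumilio-1 PUF domain was randomized at its three base-contacting residues, and these libraries were co-expressed from a centromeric plasmid with matching RNA elements in strain YBZ-1. After four days on SC-Leu (input) or SC-Leu-His + 0.5 mM 3-AT (selection), the repeat regions were PCR-amplified and Illumina-sequenced. The interaction score compares variant frequency between input and selection as a log change, computed in log2 with a pseudocount of 1 for absent variants.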

A further assay concerns the target PUM1 PUF domain R5-AKR (Homo sapiens, UniProt Q14671 828-1176, C1007A;R1008K;Q1011R). In outline:
as §1

The next assay deals with PUM1 PUF domain R5-DFR (Homo sapiens, UniProt Q14671 828-1176, C1007D;R1008F;Q1011R). A digest of the protocol:
as §1

Another assay has as its target PUM1 PUF domain R8-RNR (Homo sapiens, UniProt Q14671 828-1176, N1122R;Y1123N;Q1126R). In outline:
as §1

The target of a further assay is PUM1 PUF domain R8-RFG (Homo sapiens, UniProt Q14671 828-1176, N1122R;Y1123F;Q1126G). A digest of the protocol: as §1
A further assay addresses PUM1 PUF domain R8-PFW (Homo sapiens, UniProt Q14671 828-1176, N1122P;Y1123F;Q1126W). A digest of the protocol:
as §1

In another assay the target is PUM1 PUF domain R8-THR (Homo sapiens, UniProt Q14671 828-1176, N1122T;Y1123H;Q1126R). In outline: as §1
In another assay the target is PUM1 PUF domain R8-KWG (Homo sapiens, UniProt Q14671 828-1176, N1122K;Y1123W;Q1126G). A digest of the protocol: as §1
Another assay addresses PUM1 PUF domain R8-CYN (Homo sapiens, UniProt Q14671 828-1176, N1122C;Q1126N). In outline: as §1
Another assay deals with PUM1 PUF domain R1-TWR (Homo sapiens, UniProt Q14671 828-1176, S863T;R864W;Q867R). A digest of the protocol:
as §1

Another assay addresses PUM1 PUF domain R5-DHA (Homo sapiens, UniProt Q14671 828-1176, C1007D;R1008H;Q1011A). A digest of the protocol: as §1
Another assay deals with PUM1 PUF domain R5-HKK (Homo sapiens, UniProt Q14671 828-1176, C1007H;R1008K;Q1011K). In outline: as §1
For another assay, the target named is PUM1 PUF domain R5-TRK (Homo sapiens, UniProt Q14671 828-1176, C1007T;Q1011K). In outline: as §1
A further assay addresses PUM1 PUF domain R5-QQG (Homo sapiens, UniProt Q14671 828-1176, C1007Q;R1008Q;Q1011G). In outline:
as §1

For a further assay, the target named is PUM1 PUF domain R4-NNW (Homo sapiens, UniProt Q14671 828-1176, H972N;Q975W). In outline:
as §1

Another assay deals with T1, PUM1 PUF domain R6-VFA (Homo sapiens, UniProt Q14671 828-1176, N1043V;Y1044F;Q1047A).
T1 sequence: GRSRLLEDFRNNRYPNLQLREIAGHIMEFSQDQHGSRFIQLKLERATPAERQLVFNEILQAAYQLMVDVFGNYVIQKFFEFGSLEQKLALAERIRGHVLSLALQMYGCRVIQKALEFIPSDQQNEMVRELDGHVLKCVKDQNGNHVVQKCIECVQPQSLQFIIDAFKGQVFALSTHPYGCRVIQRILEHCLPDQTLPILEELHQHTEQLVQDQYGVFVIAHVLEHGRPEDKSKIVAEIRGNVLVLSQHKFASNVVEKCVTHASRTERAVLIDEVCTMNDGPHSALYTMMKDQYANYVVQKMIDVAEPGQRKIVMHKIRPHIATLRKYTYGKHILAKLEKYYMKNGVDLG
A digest of the protocol: as §1

Another assay addresses PUM1 PUF domain R3-VFG (Homo sapiens, UniProt Q14671 828-1176, C935V;R936F;Q939G). In outline:
as §1

The target in the next assay is PUM1 PUF domain R5-PRF (Homo sapiens, UniProt Q14671 828-1176, C1007P;Q1011F). In outline:
as §1

Another assay concerns the target PUM1 PUF domain R3-CHG (Homo sapiens, UniProt Q14671 828-1176, R936H;Q939G). In outline:
as §1

Another assay has as its target PUM1 PUF domain R3-RIS (Homo sapiens, UniProt Q14671 828-1176, C935R;R936I;Q939S). A digest of the protocol: as §1

PUM1 PUF domain R5-HKK, sequence (Q14671 828-1176 C1007H/R1008K/Q1011K): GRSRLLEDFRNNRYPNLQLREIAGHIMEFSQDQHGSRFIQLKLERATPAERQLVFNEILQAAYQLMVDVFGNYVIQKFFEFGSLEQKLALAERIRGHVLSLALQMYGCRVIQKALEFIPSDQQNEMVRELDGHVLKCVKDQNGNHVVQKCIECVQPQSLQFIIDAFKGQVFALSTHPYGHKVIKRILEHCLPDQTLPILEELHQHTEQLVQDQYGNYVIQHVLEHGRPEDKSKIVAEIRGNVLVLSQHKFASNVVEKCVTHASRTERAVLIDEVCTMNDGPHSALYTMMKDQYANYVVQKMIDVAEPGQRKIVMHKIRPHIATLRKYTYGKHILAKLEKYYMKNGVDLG
PUM1 PUF domain R5-DFR, sequence (Q14671 828-1176 C1007D/R1008F/Q1011R): as the sequence (Q14671 828-1176 C1007H/R1008K/Q1011K) above, with H180D, K181F, K184R counted along it
PUM1 PUF domain R8-CYN, sequence (Q14671 828-1176 N1122C/Q1126N): as the sequence (Q14671 828-1176 C1007H/R1008K/Q1011K) above, with H180C, K181R, K184Q, N295C, Q299N counted along it

For the sequence “GGCUAGAACUAGUGGAUCCCCCGGCGCCCGGCGGCUCGAGCCCGGGUAAGUGUAUAUAGUCUGCAUGCCGCCGGGCGCCAUGCCUGCAGGUCGACUCUAGAAAACAUG”, the binding signal with PUM1 PUF domain R4-HRG is 2.71 log2 enrichment (interaction score).

In the case of “GGCUAGAACUAGUGGAUCCCCCGGCGCCCGGCGGCUCGAGCCCGGGUAAGUGUCAAUAGUCUGCAUGCCGCCGGGCGCCAUGCCUGCAGGUCGACUCUAGAAAACAUG”, the results for the binding signal with PUM1 PUF domain R5-AKR and in the assay with PUM1 PUF domain R5-DFR were 5.56 log2 enrichment (interaction score) and 5.27 log2 enrichment (interaction score), respectively.

On to “GGCUAGAACUAGUGGAUCCCCCGGCGCCCGGCGGCUCGAGCCCGGGUAAGCGUAAAUAGUCUGCAUGCCGCCGGGCGCCAUGCCUGCAGGUCGACUCUAGAAAACAUG”, for which the binding signal with PUM1 PUF domain R8-RNR was 2.37 log2 enrichment (interaction score); with PUM1 PUF domain R8-RFG, 6.69 log2 enrichment (interaction score); with PUM1 PUF domain R8-PFW, 3.6 log2 enrichment (interaction score); with PUM1 PUF domain R8-THR it was 3.22 log2 enrichment (interaction score); with PUM1 PUF domain R8-KWG it was 6.36 log2 enrichment (interaction score); with PUM1 PUF domain R8-CYN it was 2.28 log2 enrichment (interaction score).

Take “GGCUAGAACUAGUGGAUCCCCCGGCGCCCGGCGGCUCGAGCCCGGGUAAGUGUAAAUUGUCUGCAUGCCGCCGGGCGCCAUGCCUGCAGGUCGACUCUAGAAAACAUG”: the binding signal with PUM1 PUF domain R1-TWR is 0.55 log2 enrichment (interaction score).

For “GGCUAGAACUAGUGGAUCCCCCGGCGCCCGGCGGCUCGAGCCCGGGUAAGUGUUAAUAGUCUGCAUGCCGCCGGGCGCCAUGCCUGCAGGUCGACUCUAGAAAACAUG”, the binding signal in the assay with PUM1 PUF domain R5-DHA is 4.01 log2 enrichment (interaction score); in the assay with PUM1 PUF domain R5-HKK, 2.41 log2 enrichment (interaction score); with PUM1 PUF domain R5-TRK it was 4.73 log2 enrichment (interaction score); with PUM1 PUF domain R5-QQG, 2.7 log2 enrichment (interaction score).

In the case of “GGCUAGAACUAGUGGAUCCCCCGGCGCCCGGCGGCUCGAGCCCGGGUAAGUGUACAUAGUCUGCAUGCCGCCGGGCGCCAUGCCUGCAGGUCGACUCUAGAAAACAUG”, the binding signal was 2.09 log2 enrichment (interaction score) with PUM1 PUF domain R4-HRG and 4.15 log2 enrichment (interaction score) with PUM1 PUF domain R4-NNW.

For the sequence “GGCUAGAACUAGUGGAUCCCCCGGCGCCCGGCGGCUCGAGCCCGGGUAAGUGAAAAUAGUCUGCAUGCCGCCGGGCGCCAUGCCUGCAGGUCGACUCUAGAAAACAUG”, the binding signal with PUM1 PUF domain R6-VFA was 6.94 log2 enrichment (interaction score).

“GGCUAGAACUAGUGGAUCCCCCGGCGCCCGGCGGCUCGAGCCCGGGUAAGUGUAAAUAGUCUGCAUGCCGCCGGGCGCCAUGCCUGCAGGUCGACUCUAGAAAACAUG”: the binding signal is 2.89 log2 enrichment (interaction score) in the assay with PUM1 PUF domain R6-VFA; 3.06 log2 enrichment (interaction score) in the assay with PUM1 PUF domain R4-HRG; 0.57 log2 enrichment (interaction score) in the assay with PUM1 PUF domain R8-RNR; 4.85 log2 enrichment (interaction score) in the assay with PUM1 PUF domain R8-RFG; 2.7 log2 enrichment (interaction score) with PUM1 PUF domain R8-THR; 5.91 log2 enrichment (interaction score) with PUM1 PUF domain R8-KWG. Besides, the binding signal with PUM1 PUF domain R5-TRK is 4.09 log2 enrichment (interaction score); with PUM1 PUF domain R3-VFG it was 3.82 log2 enrichment (interaction score); with PUM1 PUF domain R5-QQG, 0.25 log2 enrichment (interaction score); with PUM1 PUF domain R5-PRF, 3.86 log2 enrichment (interaction score); with PUM1 PUF domain R3-CHG, 2.43 log2 enrichment (interaction score).

Consider “GGCUAGAACUAGUGGAUCCCCCGGCGCCCGGCGGCUCGAGCCCGGGUAAGUGUGAAUAGUCUGCAUGCCGCCGGGCGCCAUGCCUGCAGGUCGACUCUAGAAAACAUG”, for which, in the assay with PUM1 PUF domain R5-DHA, the binding signal was 2.38 log2 enrichment (interaction score).

Regarding “GGCUAGAACUAGUGGAUCCCCCGGCGCCCGGCGGCUCGAGCCCGGGUAAGUGUAAAUCGUCUGCAUGCCGCCGGGCGCCAUGCCUGCAGGUCGACUCUAGAAAACAUG”, the binding signal with PUM1 PUF domain R1-TWR was 5.66 log2 enrichment (interaction score).

Turning to “GGCUAGAACUAGUGGAUCCCCCGGCGCCCGGCGGCUCGAGCCCGGGUAAGUGUAAUUAGUCUGCAUGCCGCCGGGCGCCAUGCCUGCAGGUCGACUCUAGAAAACAUG”, the binding signal was 3.36 log2 enrichment (interaction score) with PUM1 PUF domain R3-RIS and 4.61 log2 enrichment (interaction score) with PUM1 PUF domain R3-VFG.

As for “GGCUAGAACUAGUGGAUCCCCCGGCGCCCGGCGGCUCGAGCCCGGGUAAGUGUAAGUAGUCUGCAUGCCGCCGGGCGCCAUGCCUGCAGGUCGACUCUAGAAAACAUG”, the binding signal in the assay with PUM1 PUF domain R3-RIS was 3.17 log2 enrichment (interaction score); with PUM1 PUF domain R3-VFG it was 1.68 log2 enrichment (interaction score); with PUM1 PUF domain R3-CHG, 0.98 log2 enrichment (interaction score).
